# Laboratory results reported in paper PMC7862700, “An all-to-all approach to the identification of sequence-specific readers for epigenetic DNA modifications on cytosine”.
# Tests used:
# Assay in all cases: DAPPL (digital affinity profiling via proximity ligation, sequencing); 10 mM Tris-HCl pH 7.5, 50 mM NaCl, 1 mM DTT, 4% glycerol, room temperature, 30 min; GST-TFs on glutathione beads, 16-mer random dsDNA library, 0.1% formaldehyde crosslink after washing; high values mean tight binding
# Conditions in all cases: protein: recombinant; tags: N-terminal GST; dsDNA, one strand shown
# ERF = biological target: T1, ERF (Homo sapiens, UniProt P50548 1-548)
# T1 sequence: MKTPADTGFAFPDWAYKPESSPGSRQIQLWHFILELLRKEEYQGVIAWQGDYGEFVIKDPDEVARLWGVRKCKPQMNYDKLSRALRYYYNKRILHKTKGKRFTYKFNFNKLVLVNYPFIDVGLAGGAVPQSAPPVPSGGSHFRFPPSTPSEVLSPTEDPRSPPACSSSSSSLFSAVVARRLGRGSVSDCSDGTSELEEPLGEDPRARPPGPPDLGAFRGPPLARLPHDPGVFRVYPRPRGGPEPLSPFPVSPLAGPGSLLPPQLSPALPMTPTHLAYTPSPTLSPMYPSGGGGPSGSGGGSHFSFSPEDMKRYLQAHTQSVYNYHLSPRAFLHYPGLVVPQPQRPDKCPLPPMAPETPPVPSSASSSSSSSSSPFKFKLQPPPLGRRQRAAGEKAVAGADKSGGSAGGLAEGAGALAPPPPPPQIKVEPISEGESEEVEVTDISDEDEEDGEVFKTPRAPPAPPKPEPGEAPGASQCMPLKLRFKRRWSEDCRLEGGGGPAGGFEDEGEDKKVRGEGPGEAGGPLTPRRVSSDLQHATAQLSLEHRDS
# How it was run: (§1)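 Pools were built from human transcription factors expressed in yeast as GST fusions, captured on glutathione beads and DNA-barcoded, along with a tag-only sample. Incubation with 200 nmole of a 16-mer random double-stranded DNA library lasted 30 min at room temperature in Tris/NaCl/DTT/glycerol buffer, and was followed by washing, 0.1% formaldehyde crosslinking, proximity ligation, PCR amplification and Illumina NextSeq500 sequencing. Binding signal is the quotient of each hexamer's read frequency for a factor and its frequency for the tag-only sample.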
# ETV3L = biological target: T2, ETV3L (Homo sapiens, UniProt Q6ZN32 1-361)
# T2 sequence: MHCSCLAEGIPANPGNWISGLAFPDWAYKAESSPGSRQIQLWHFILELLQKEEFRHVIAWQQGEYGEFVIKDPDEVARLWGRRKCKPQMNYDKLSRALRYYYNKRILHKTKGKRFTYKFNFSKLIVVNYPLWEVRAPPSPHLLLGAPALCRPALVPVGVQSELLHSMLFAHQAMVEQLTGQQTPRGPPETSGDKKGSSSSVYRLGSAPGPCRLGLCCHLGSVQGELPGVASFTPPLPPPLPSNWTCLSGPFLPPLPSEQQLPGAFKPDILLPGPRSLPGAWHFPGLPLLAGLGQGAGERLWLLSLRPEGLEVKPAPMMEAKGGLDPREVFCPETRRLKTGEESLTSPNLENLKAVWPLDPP
# How it was run: as §1
# ETS2 = biological target: T3, ETS2 (Homo sapiens, UniProt P15036 1-469)
# T3 sequence: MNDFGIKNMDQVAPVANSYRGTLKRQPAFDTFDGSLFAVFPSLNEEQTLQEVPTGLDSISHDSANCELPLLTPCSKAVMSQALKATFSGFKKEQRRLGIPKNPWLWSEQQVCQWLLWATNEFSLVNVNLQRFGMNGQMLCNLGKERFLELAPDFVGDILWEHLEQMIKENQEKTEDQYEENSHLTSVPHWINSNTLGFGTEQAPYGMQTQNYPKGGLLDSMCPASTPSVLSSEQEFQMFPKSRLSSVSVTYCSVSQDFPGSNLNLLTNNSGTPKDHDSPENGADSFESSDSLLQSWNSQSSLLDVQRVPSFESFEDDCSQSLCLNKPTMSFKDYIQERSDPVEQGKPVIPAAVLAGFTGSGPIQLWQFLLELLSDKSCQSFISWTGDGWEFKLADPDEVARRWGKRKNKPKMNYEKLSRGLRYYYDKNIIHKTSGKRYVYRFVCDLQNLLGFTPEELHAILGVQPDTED
# How it was run: as §1
# SPDEF = biological target: T4, SPDEF (Homo sapiens, UniProt O95238 1-335)
# T4 sequence: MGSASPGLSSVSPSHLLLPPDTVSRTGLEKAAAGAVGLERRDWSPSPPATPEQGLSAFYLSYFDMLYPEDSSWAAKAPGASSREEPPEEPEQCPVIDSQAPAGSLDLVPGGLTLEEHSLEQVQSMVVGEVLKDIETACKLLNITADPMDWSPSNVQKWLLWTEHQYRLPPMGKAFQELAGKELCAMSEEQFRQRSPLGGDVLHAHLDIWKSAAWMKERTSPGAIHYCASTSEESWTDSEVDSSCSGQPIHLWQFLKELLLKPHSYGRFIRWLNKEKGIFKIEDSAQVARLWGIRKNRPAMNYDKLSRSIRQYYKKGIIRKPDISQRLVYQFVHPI
# How it was run: as §1
# ETV7 = biological target: T5, ETV7 (Homo sapiens, UniProt Q9Y603 1-341)
# T5 sequence: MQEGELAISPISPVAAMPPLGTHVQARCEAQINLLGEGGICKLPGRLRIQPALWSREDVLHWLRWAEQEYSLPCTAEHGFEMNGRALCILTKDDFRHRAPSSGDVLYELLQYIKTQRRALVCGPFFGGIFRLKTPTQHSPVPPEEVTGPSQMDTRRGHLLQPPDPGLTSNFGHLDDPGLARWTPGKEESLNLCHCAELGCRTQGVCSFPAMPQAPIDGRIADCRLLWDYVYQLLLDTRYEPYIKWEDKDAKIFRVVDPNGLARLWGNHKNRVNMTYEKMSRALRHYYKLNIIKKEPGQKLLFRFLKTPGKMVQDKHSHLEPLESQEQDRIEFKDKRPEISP
# How it was run: as §1
# ELF5 = biological target: T6, ELF5 (Homo sapiens, UniProt Q9UKW6-2 1-255)
# T6 sequence: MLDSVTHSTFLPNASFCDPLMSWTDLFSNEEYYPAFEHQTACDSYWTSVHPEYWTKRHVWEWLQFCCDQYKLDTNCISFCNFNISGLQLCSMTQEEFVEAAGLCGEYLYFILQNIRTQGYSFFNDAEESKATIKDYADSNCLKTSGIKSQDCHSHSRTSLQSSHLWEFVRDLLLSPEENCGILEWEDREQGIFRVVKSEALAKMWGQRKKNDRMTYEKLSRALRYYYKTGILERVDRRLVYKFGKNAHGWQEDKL
# How it was run: as §1
# ETV3 = biological target: T7, ETV3 (Homo sapiens, UniProt P41162-2 1-143)
# T7 sequence: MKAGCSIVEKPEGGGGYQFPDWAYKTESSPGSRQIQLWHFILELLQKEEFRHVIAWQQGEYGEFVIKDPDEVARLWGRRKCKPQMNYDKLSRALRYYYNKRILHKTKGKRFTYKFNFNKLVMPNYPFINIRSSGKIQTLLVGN
# How it was run: as §1
# ETV6 = ETV6 (Homo sapiens, UniProt P41212 1-452)
# Sequence of ETV6 (P41212 whole entry): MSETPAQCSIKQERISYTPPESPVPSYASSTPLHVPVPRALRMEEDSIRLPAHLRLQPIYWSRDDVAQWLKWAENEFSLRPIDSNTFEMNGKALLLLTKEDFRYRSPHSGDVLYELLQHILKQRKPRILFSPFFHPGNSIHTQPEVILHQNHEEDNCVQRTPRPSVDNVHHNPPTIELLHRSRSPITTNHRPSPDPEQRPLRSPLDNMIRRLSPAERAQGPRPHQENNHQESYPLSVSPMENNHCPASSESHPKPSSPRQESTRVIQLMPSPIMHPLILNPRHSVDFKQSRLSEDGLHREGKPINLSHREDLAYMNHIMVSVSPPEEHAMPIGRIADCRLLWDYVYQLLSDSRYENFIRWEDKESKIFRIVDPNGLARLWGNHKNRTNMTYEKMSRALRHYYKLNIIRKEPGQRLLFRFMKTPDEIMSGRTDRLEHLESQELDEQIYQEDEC
# How it was run: as §1
Sequence,binding signal (ERF),binding signal (ETV3L),binding signal (ETS2),binding signal (SPDEF),binding signal (ETV7),binding signal (ELF5),binding signal (ETV3),binding signal (ETV6)
ACAAAC,"1.11 fold enrichment (6-mer frequency, TF over GST control)","1.08 fold enrichment (6-mer frequency, TF over GST control)","1.22 fold enrichment (6-mer frequency, TF over GST control)","1.15 fold enrichment (6-mer frequency, TF over GST control)","1.11 fold enrichment (6-mer frequency, TF over GST control)","1.12 fold enrichment (6-mer frequency, TF over GST control)","1.09 fold enrichment (6-mer frequency, TF over GST control)","1.15 fold enrichment (6-mer frequency, TF over GST control)"
CTGCCG,"1.27 fold enrichment (6-mer frequency, TF over GST control)","1.23 fold enrichment (6-mer frequency, TF over GST control)","1.32 fold enrichment (6-mer frequency, TF over GST control)","1.26 fold enrichment (6-mer frequency, TF over GST control)","1.39 fold enrichment (6-mer frequency, TF over GST control)","1.33 fold enrichment (6-mer frequency, TF over GST control)","1.44 fold enrichment (6-mer frequency, TF over GST control)","1.39 fold enrichment (6-mer frequency, TF over GST control)"
AGAAAT,"1.13 fold enrichment (6-mer frequency, TF over GST control)","1.17 fold enrichment (6-mer frequency, TF over GST control)","1.21 fold enrichment (6-mer frequency, TF over GST control)","1.03 fold enrichment (6-mer frequency, TF over GST control)","1.21 fold enrichment (6-mer frequency, TF over GST control)","1.15 fold enrichment (6-mer frequency, TF over GST control)","1.09 fold enrichment (6-mer frequency, TF over GST control)","1.18 fold enrichment (6-mer frequency, TF over GST control)"
ACCCGG,"1.48 fold enrichment (6-mer frequency, TF over GST control)","1.69 fold enrichment (6-mer frequency, TF over GST control)","1.79 fold enrichment (6-mer frequency, TF over GST control)","2.23 fold enrichment (6-mer frequency, TF over GST control)","1.55 fold enrichment (6-mer frequency, TF over GST control)","1.91 fold enrichment (6-mer frequency, TF over GST control)","1.82 fold enrichment (6-mer frequency, TF over GST control)","1.7 fold enrichment (6-mer frequency, TF over GST control)"
TTCTAA,"1.23 fold enrichment (6-mer frequency, TF over GST control)","1.16 fold enrichment (6-mer frequency, TF over GST control)","1.26 fold enrichment (6-mer frequency, TF over GST control)","1.22 fold enrichment (6-mer frequency, TF over GST control)","1.23 fold enrichment (6-mer frequency, TF over GST control)","1.17 fold enrichment (6-mer frequency, TF over GST control)","1.19 fold enrichment (6-mer frequency, TF over GST control)","1.24 fold enrichment (6-mer frequency, TF over GST control)"
TGCATG,"1.06 fold enrichment (6-mer frequency, TF over GST control)","1.27 fold enrichment (6-mer frequency, TF over GST control)","1.06 fold enrichment (6-mer frequency, TF over GST control)","1.06 fold enrichment (6-mer frequency, TF over GST control)","1.06 fold enrichment (6-mer frequency, TF over GST control)","1.01 fold enrichment (6-mer frequency, TF over GST control)","1.1 fold enrichment (6-mer frequency, TF over GST control)","1.08 fold enrichment (6-mer frequency, TF over GST control)"
TACGGA,"1.28 fold enrichment (6-mer frequency, TF over GST control)","1.34 fold enrichment (6-mer frequency, TF over GST control)","1.38 fold enrichment (6-mer frequency, TF over GST control)","1.47 fold enrichment (6-mer frequency, TF over GST control)","1.18 fold enrichment (6-mer frequency, TF over GST control)","1.51 fold enrichment (6-mer frequency, TF over GST control)","1.43 fold enrichment (6-mer frequency, TF over GST control)","1.39 fold enrichment (6-mer frequency, TF over GST control)"
TCCCCG,"1.21 fold enrichment (6-mer frequency, TF over GST control)","1.17 fold enrichment (6-mer frequency, TF over GST control)","1.11 fold enrichment (6-mer frequency, TF over GST control)","1.14 fold enrichment (6-mer frequency, TF over GST control)","1.15 fold enrichment (6-mer frequency, TF over GST control)","1.24 fold enrichment (6-mer frequency, TF over GST control)","1.27 fold enrichment (6-mer frequency, TF over GST control)","1.13 fold enrichment (6-mer frequency, TF over GST control)"
CCTACA,"1.23 fold enrichment (6-mer frequency, TF over GST control)","1.35 fold enrichment (6-mer frequency, TF over GST control)","1.19 fold enrichment (6-mer frequency, TF over GST control)","1.17 fold enrichment (6-mer frequency, TF over GST control)","1.15 fold enrichment (6-mer frequency, TF over GST control)","1.41 fold enrichment (6-mer frequency, TF over GST control)","1.29 fold enrichment (6-mer frequency, TF over GST control)","1.29 fold enrichment (6-mer frequency, TF over GST control)"
